{"source": "PubChem BioAssay", "note": "“And” between values parts separate entries of the source, which are not always exact repeats. Identical values can stand only once. The source made the active and inactive calls. Cut-off read from the data, not from the text of the source: active = inhibition above about 80%; inactive = the rest.", "data": [{"assay": "drug combination toxicity in non-malignant astrocytes – cell-based, BGB or cisplatin IC20 combos, cytotoxicity control for chromothriptic childhood tumor combination screen (AID 1671460);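 note: cells exposed to compounds for 96 hours before viability readout; 0% = vehicle and 100% = killing control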", "settings": "Human astrocytes, viability inhibition, drug combinations; measured here: combo with BGB IC20; at 0.5 µM; stronger effect = higher value", "values": [{"smiles": "Cc1ccc2nc(NCCN)c3ncc(C)n3c2c1", "inhibition": "0.763%"}, {"smiles": "C[C@]1(c2nc3c(C(N)=O)cccc3[nH]2)CCCN1", "inhibition": "-1.53% and -5.78%"}, {"smiles": "O=C(O)[C@H](Cc1c[nH]c2ccccc12)N1C(=O)c2ccccc2C1=O", "inhibition": "-8.01%"}, {"smiles": "CN(C)CCN1C(=O)c2cccc3cc(N)cc(c23)C1=O", "inhibition": "-2.82%"}]}, {"assay": "drug combination toxicity in non-malignant astrocytes – cell-based, BGB or cisplatin IC20 combos, cytotoxicity control for chromothriptic childhood tumor combination screen (AID 1671460)", "settings": "Human astrocytes, viability inhibition, drug combinations; measured here: combo with cisplatin IC20; at 0.5 µM; stronger effect = higher value", "values": [{"smiles": "Cc1ccc2nc(NCCN)c3ncc(C)n3c2c1", "inhibition": "2.83%"}, {"smiles": "C[C@]1(c2nc3c(C(N)=O)cccc3[nH]2)CCCN1", "inhibition": "9.8% and -13.1%"}, {"smiles": "O=C(O)[C@H](Cc1c[nH]c2ccccc12)N1C(=O)c2ccccc2C1=O", "inhibition": "4.01%"}, {"smiles": "CN(C)CCN1C(=O)c2cccc3cc(N)cc(c23)C1=O", "inhibition": "-2.98%"}]}, {"assay": "BT084 cell growth, single and combined drugs, ICGC_MB145, cisplatin and BGB IC40 combos (AID 1671461);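 note: cells exposed to drugs for 96 hours; 0% = vehicle DMSO and 100% = high DMSO full killing control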", "settings": "BT084 medulloblastoma cells, drug combinations, at 0.5 µM, stronger effect = higher value", "values": [{"smiles": "Cc1ccc2nc(NCCN)c3ncc(C)n3c2c1", "inhibition": "4.08% (inactive)"}, {"smiles": "C[C@]1(c2nc3c(C(N)=O)cccc3[nH]2)CCCN1", "inhibition": "-14.1% (inactive) and -22% (inactive)"}, {"smiles": "O=C(O)[C@H](Cc1c[nH]c2ccccc12)N1C(=O)c2ccccc2C1=O", "inhibition": "-10.1% (inactive)"}, {"smiles": "CN(C)CCN1C(=O)c2cccc3cc(N)cc(c23)C1=O", "inhibition": "-6.16% (inactive)"}]}, {"assay": "BT084 cell growth, single and combined drugs, ICGC_MB145, cisplatin and BGB IC40 combos (AID 1671461)", "settings": "BT084 medulloblastoma cells, drug combinations, cisplatin combination, at 0.5 µM, stronger effect = higher value", "values": [{"smiles": "Cc1ccc2nc(NCCN)c3ncc(C)n3c2c1", "inhibition": "-3.36%"}, {"smiles": "C[C@]1(c2nc3c(C(N)=O)cccc3[nH]2)CCCN1", "inhibition": "-37.9% and -21.6%"}, {"smiles": "O=C(O)[C@H](Cc1c[nH]c2ccccc12)N1C(=O)c2ccccc2C1=O", "inhibition": "-26.2%"}, {"smiles": "CN(C)CCN1C(=O)c2cccc3cc(N)cc(c23)C1=O", "inhibition": "-21.8%"}]}, {"assay": "BT084 cell growth, single and combined drugs, ICGC_MB145, cisplatin and BGB IC40 combos (AID 1671461)", "settings": "BT084 medulloblastoma cells, drug combinations, cisplatin combination, at 5 µM, stronger effect = higher value", "values": [{"smiles": "Cc1ccc2nc(NCCN)c3ncc(C)n3c2c1", "inhibition": "46.6%"}, {"smiles": "C[C@]1(c2nc3c(C(N)=O)cccc3[nH]2)CCCN1", "inhibition": "2.98% and -9.14%"}, {"smiles": "O=C(O)[C@H](Cc1c[nH]c2ccccc12)N1C(=O)c2ccccc2C1=O", "inhibition": "-3.75%"}, {"smiles": "CN(C)CCN1C(=O)c2cccc3cc(N)cc(c23)C1=O", "inhibition": "-12.3%"}]}, {"assay": "BT084 cell growth, single and combined drugs, ICGC_MB145, cisplatin and BGB IC40 combos (AID 1671461)", "settings": "BT084 medulloblastoma cells, drug combinations, measured here: BGB IC40 combination 0.05 uM, at 0.05 µM, stronger effect = higher value", "values": [{"smiles": "Cc1ccc2nc(NCCN)c3ncc(C)n3c2c1", "inhibition": "-4.49%"}, {"smiles": "C[C@]1(c2nc3c(C(N)=O)cccc3[nH]2)CCCN1", "inhibition": "13.6% and 2.76%"}, {"smiles": "O=C(O)[C@H](Cc1c[nH]c2ccccc12)N1C(=O)c2ccccc2C1=O", "inhibition": "-4.25%"}, {"smiles": "CN(C)CCN1C(=O)c2cccc3cc(N)cc(c23)C1=O", "inhibition": "-42.3%"}]}, {"assay": "BT084 cell growth, single and combined drugs, ICGC_MB145, cisplatin and BGB IC40 combos (AID 1671461)", "settings": "BT084 medulloblastoma cells, drug combinations, single agent, at 5 µM, stronger effect = higher value", "values": [{"smiles": "Cc1ccc2nc(NCCN)c3ncc(C)n3c2c1", "inhibition": "32.4%"}, {"smiles": "C[C@]1(c2nc3c(C(N)=O)cccc3[nH]2)CCCN1", "inhibition": "-8.42% and -18.5%"}, {"smiles": "O=C(O)[C@H](Cc1c[nH]c2ccccc12)N1C(=O)c2ccccc2C1=O", "inhibition": "-4.64%"}, {"smiles": "CN(C)CCN1C(=O)c2cccc3cc(N)cc(c23)C1=O", "inhibition": "-40.8%"}]}, {"assay": "RCMB18 cell growth, single agent and combined, cisplatin and BGB IC40 combos (AID 1671462);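 note: cells exposed to compound for four days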", "settings": "RCMB18 medulloblastoma cells, at 0.5 µM, stronger effect = higher value", "values": [{"smiles": "Cc1ccc2nc(NCCN)c3ncc(C)n3c2c1", "inhibition": "1.56% (inactive)"}, {"smiles": "C[C@]1(c2nc3c(C(N)=O)cccc3[nH]2)CCCN1", "inhibition": "-11.5% (inactive) and -16.6% (inactive)"}, {"smiles": "O=C(O)[C@H](Cc1c[nH]c2ccccc12)N1C(=O)c2ccccc2C1=O", "inhibition": "-10.5% (inactive)"}, {"smiles": "CN(C)CCN1C(=O)c2cccc3cc(N)cc(c23)C1=O", "inhibition": "-2.53% (inactive)"}]}, {"assay": "RCMB18 cell growth, single agent and combined, cisplatin and BGB IC40 combos (AID 1671462)", "settings": "RCMB18 medulloblastoma cells, cisplatin combo, at 5 µM, stronger effect = higher value", "values": [{"smiles": "Cc1ccc2nc(NCCN)c3ncc(C)n3c2c1", "inhibition": "76%"}, {"smiles": "C[C@]1(c2nc3c(C(N)=O)cccc3[nH]2)CCCN1", "inhibition": "-70.2% and -50.3%"}, {"smiles": "O=C(O)[C@H](Cc1c[nH]c2ccccc12)N1C(=O)c2ccccc2C1=O", "inhibition": "-5.73%"}, {"smiles": "CN(C)CCN1C(=O)c2cccc3cc(N)cc(c23)C1=O", "inhibition": "-21%"}]}, {"assay": "RCMB18 cell growth, single agent and combined, cisplatin and BGB IC40 combos (AID 1671462)", "settings": "RCMB18 medulloblastoma cells, measured here: BGB IC40 combination, at 0.05 µM, stronger effect = higher value", "values": [{"smiles": "Cc1ccc2nc(NCCN)c3ncc(C)n3c2c1", "inhibition": "1.88%"}, {"smiles": "C[C@]1(c2nc3c(C(N)=O)cccc3[nH]2)CCCN1", "inhibition": "-22.5% and 6.81%"}, {"smiles": "O=C(O)[C@H](Cc1c[nH]c2ccccc12)N1C(=O)c2ccccc2C1=O", "inhibition": "-15.4%"}, {"smiles": "CN(C)CCN1C(=O)c2cccc3cc(N)cc(c23)C1=O", "inhibition": "-28.2%"}]}, {"assay": "RCMB18 cell growth, single agent and combined, cisplatin and BGB IC40 combos (AID 1671462)", "settings": "RCMB18 medulloblastoma cells, measured here: combination with cisplatin, at 0.5 µM, stronger effect = higher value", "units": {"inhibition": "%"}, "values": [{"smiles": "Cc1ccc2nc(NCCN)c3ncc(C)n3c2c1", "inhibition": 32.9}, {"smiles": "C[C@]1(c2nc3c(C(N)=O)cccc3[nH]2)CCCN1", "inhibition": -15.1}, {"smiles": "O=C(O)[C@H](Cc1c[nH]c2ccccc12)N1C(=O)c2ccccc2C1=O", "inhibition": -22.8}, {"smiles": "CN(C)CCN1C(=O)c2cccc3cc(N)cc(c23)C1=O", "inhibition": 2.14}]}, {"assay": "RCMB18 cell growth, single agent and combined, cisplatin and BGB IC40 combos (AID 1671462)", "settings": "RCMB18 medulloblastoma cells, single agent, at 5 µM, stronger effect = higher value", "values": [{"smiles": "Cc1ccc2nc(NCCN)c3ncc(C)n3c2c1", "inhibition": "33.3%"}, {"smiles": "C[C@]1(c2nc3c(C(N)=O)cccc3[nH]2)CCCN1", "inhibition": "-28.5% and -25.1%"}, {"smiles": "O=C(O)[C@H](Cc1c[nH]c2ccccc12)N1C(=O)c2ccccc2C1=O", "inhibition": "-14.1%"}, {"smiles": "CN(C)CCN1C(=O)c2cccc3cc(N)cc(c23)C1=O", "inhibition": "-32.9%"}]}, {"assay": "CRL1545 cell growth, single agent and combined, cisplatin and BGB IC20 combos (AID 1671464);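 note: cells exposed to compound for 96 hours before readout; 0% = vehicle DMSO and 100% = high DMSO killing control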", "settings": "CRL1545 osteosarcoma cells, at 0.5 µM, stronger effect = higher value", "values": [{"smiles": "Cc1ccc2nc(NCCN)c3ncc(C)n3c2c1", "inhibition": "-12.7% (inactive)"}, {"smiles": "C[C@]1(c2nc3c(C(N)=O)cccc3[nH]2)CCCN1", "inhibition": "-23.7% (inactive) and 9.34% (inactive)"}, {"smiles": "O=C(O)[C@H](Cc1c[nH]c2ccccc12)N1C(=O)c2ccccc2C1=O", "inhibition": "-39.1% (inactive)"}, {"smiles": "CN(C)CCN1C(=O)c2cccc3cc(N)cc(c23)C1=O", "inhibition": "-31.5% (inactive)"}]}, {"assay": "CRL1545 cell growth, single agent and combined, cisplatin and BGB IC20 combos (AID 1671464)", "settings": "CRL1545 osteosarcoma cells, measured here: with BGB IC20 combination, at 0.5 µM, stronger effect = higher value", "values": [{"smiles": "Cc1ccc2nc(NCCN)c3ncc(C)n3c2c1", "inhibition": "-11.3%"}, {"smiles": "C[C@]1(c2nc3c(C(N)=O)cccc3[nH]2)CCCN1", "inhibition": "-29.8% and -8.71%"}, {"smiles": "O=C(O)[C@H](Cc1c[nH]c2ccccc12)N1C(=O)c2ccccc2C1=O", "inhibition": "-34.3%"}, {"smiles": "CN(C)CCN1C(=O)c2cccc3cc(N)cc(c23)C1=O", "inhibition": "-17.6%"}]}, {"assay": "CRL1545 cell growth, single agent and combined, cisplatin and BGB IC20 combos (AID 1671464)", "settings": "CRL1545 osteosarcoma cells, measured here: with cisplatin IC20 combination, at 0.5 µM, stronger effect = higher value", "values": [{"smiles": "Cc1ccc2nc(NCCN)c3ncc(C)n3c2c1", "inhibition": "-13.3%"}, {"smiles": "C[C@]1(c2nc3c(C(N)=O)cccc3[nH]2)CCCN1", "inhibition": "-22.5% and 16.5%"}, {"smiles": "O=C(O)[C@H](Cc1c[nH]c2ccccc12)N1C(=O)c2ccccc2C1=O", "inhibition": "-43.9%"}, {"smiles": "CN(C)CCN1C(=O)c2cccc3cc(N)cc(c23)C1=O", "inhibition": "-40.7%"}]}]}
